HT1080NT lethal – kills 2HG-producing HT-1080-NT fibrosarcoma cells; 360,000 compounds, 1.6% hits; AID 686970; HT-1080-NT fibrosarcoma viability, CellTiter-Glo ATP luminescence, 48 h; Potency, µM (highest dose often 46.1 µM), for inactives: at the highest dose activity, negative = less viability, most hits filed as cytotoxic;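 note: NT is the 2HG producing partner of a matched IDH1 knockdown line; 0% = DMSO-treated cells and -100% = media-only wells without cells; nearly all actives have a fitted effect of over 55% in size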
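750 cells/well, RPMI + 5% FBS; 2 h settle, compound pin-transfer, 48 h at 37 degrees C. CellTiter-Glo 10 min RT, luminescence. Normalized to DMSO and media-only wells.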
HepG2 tox – counter-screen for TGF-b inhibitors: cytotoxicity in HepG2 cells. Potency, µM (highest dose often 46.1 µM), inactives show top-dose activity change, negative = cytotoxicity, hits mostly cytotoxic. 410,000 compounds, 0.76% hits. HepG2 CAGA-GFP viability, ATP luminescence, 18 h. AID 588856
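HepG2 CAGA-GFP cells (1000/well, DMEM with 1% FBS) received compound, then TGF-beta at 500 pg/mL final, and were incubated 18 hours at 37 degrees C. Viability was read by CellTiter-Glo luminescence. Media-only wells were set as complete cell-killing and DMSO as no toxicity.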
HT1080 IDH1KD tx – HT-1080 IDH1 knockdown cell toxicity (counter line); Potency, µM (top dose mostly 46.1 µM), without a hit: at the top dose activity, negative = toxicity, hits mostly cytotoxic; 360,000 compounds, 2% hits; HT-1080 IDH1 knockdown viability, ATP luminescence, 48 h; AID 686971;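 note: 0% = DMSO wells and -100% = cell-free medium wells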
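Cytotoxicity counter-line: IDH1KD HT-1080, 48 h, CellTiter-Glo. Curves classed by r2, magnitude and activity.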
ATXN2 expr inh – reduces ATXN2 reporter expression in HEK-293 cells | HEK-293 ATXN2-luciferase reporter, luminescence, 24 h | Potency, µM (titrated, usually from 57 µM), without a hit: at the highest dose activity change, negative = inhibition, actives largely listed as inhibitors | 360,000 compounds, 0.72% hits | AID 1745845; note: % is set by controls: 0 for no effect and ±100 for the full control effect; nearly all actives have a fitted effect of over 55% in size
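qHTS (up to 57 uM final) was run with 24 h compound exposure of reporter cells at 37 °C. Each well was multiplexed: SteadyGlo luminescence measured ATXN2-luciferase expression after a fluorogenic Gly-Phe-AFC viability readout (25 uM final).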
TGFb SMAD3 inh – inhibitors of TGF-b signaling. HepG2 CAGA-GFP TGF-b/SMAD3 reporter, GFP fluorescence, 18 h; TGF-beta stimulated, 500 pg/mL final. 410,000 compounds, 1.2% hits. Potency, µM (doses to about 46.1 µM), for the others: at the top dose activity, negative = inhibition, most hits filed as inhibitors. AID 588855; note: % is set by controls: 0 for no effect and ±100 for the full control effect; nearly all actives have a fitted effect of over 65% in size
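First, reporter cells (HEPG2 CAGA-GFP) rested 2 h at 37 degrees C. Next, compounds were pinned in and TGF-beta added to 500 pg/mL final. After 18 h, GFP was imaged per cell and summed per well.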
ATXN viability – viability counter-screen for ATXN expression inhibitors; S2 cells (HEK-293 line with an ATXN2-luciferase reporter) viability, CellTiter-Fluor protease fluorescence, 24 h; Potency, µM (series often up to 56.7 µM), most hits filed as cytotoxic; 400,000 compounds, 0.49% hits; AID 651635; note: nearly all actives have a fitted effect of over 40% in size
* marks the source's active call; other numbers are inactive results; i = inactive; ? = inconclusive; . = no result given; ! = not confirmed by another sample; [ ] = another dose, or the depositor's remark. Hits are enriched below; roughly 3.8% of the tested compounds scored in any of these assays. Calls come from the whole dose curve; as a rule, active = well fitted curve in the direction sought with a large enough effect; inconclusive = small, poorly fitted or top-dose-only effect, or another doubt; inactive = no such curve, though single readings can be large; an effect the other way counts as inactive or inconclusive. Potency is the fitted concentration of half-maximal effect.

SMILES	HT1080NT lethal	HepG2 tox	HT1080 IDH1KD tx	ATXN2 expr inh	TGFb SMAD3 inh	ATXN viability
Cc1cccc(NC(=O)Oc2ccc(Cl)c3cccnc23)c1	-5.1%	2.82µM*	-9.3%	.	?	i
COc1ccc(NP(=O)(Oc2ccc(Cl)cc2)Oc2ccc(Cl)cc2)cc1OC	?	-47.2%	?	-22.0%	20µM*	i
CN1C(=O)c2ccccc2Sc2ccc(NC(=O)N3CCN(c4ccccc4)CC3)cc21	.	-21.1%	.	.	?	.
CN(C)c1ccc(/C=C/[N+](=O)[O-])cc1	?	-11.6%	23.1µM*	29.8%	-17.3%	i
O=C(NCC1=C(c2cccc3ccccc23)C[C@@H]2CC[C@H]1N2Cc1ccco1)c1ccc([N+](=O)[O-])cc1	?	-40.6%	?	?	?	14.1µM*
CCOC(=O)C(O)(c1ccc(N(C)C(=O)COc2ccccc2)cc1)C(F)(F)F (stereo not given)	-6.8%	-1.9%	6.8%	-11.8%	2.4%	i
C[C@]12CC[C@H](O)C[C@H]1CC[C@@H]1[C@@H]2C[C@@H](O)[C@]2(C)[C@@H](C3=CC(=O)OC3)CC[C@]12O	2.06µM*	-55.6%	0.82µM*	?	10µM*	?
Cc1ccc(CN2C(=O)c3ccccc3Sc3ccc(C(=O)N4CCC5(CC4)OCCO5)cc32)cc1	.	-37.0%	.	.	?	.
CC(C)CC(=O)N(Cc1ccccc1)S(=O)(=O)c1ccc2c(c1)oc(=O)n2C	.	-28.8%	.	4.5%	?	i
CCc1ccc(-c2cc(C(F)(F)F)n3nc(C(=O)Nc4c(C)nn(Cc5ccc(F)cc5)c4C)cc3n2)s1	6.2%	0.7%	?	-11.1%	?	.
Cc1ccc(S(=O)(=O)c2nnn3c2nc(N2CCC(C(N)=O)CC2)c2cc(Cl)ccc23)cc1C	.	-10.3%	.	?	38.3%	i
COc1ccc(OC)c(CC(C)N)c1 (stereo not given)	.	.	.	2.3%[116 µM]	.	?
COc1cc([N+](=O)[O-])cc([N+](=O)[O-])c1N	.	12.4%	.	.	3.1%	.
O=C(COc1ccc2ccccc2c1)N1CCN(Cc2c[nH]c3ccccc23)CC1	-28.1%	12.6µM*	?	?	?	?
CN[C@@H](C)Cc1ccccc1	.	.	.	.	.	i
S=C(SSC(=S)N1CCCCC1)N1CCCCC1	.	.	.	-90.4%	.	10µM*!
COC(=O)Nc1nc2ccccc2[nH]1	?	5.7%	?	-19.0%	-2.9%	i
COc1ccc(CCNc2nccn(-c3ccc(C)c(C)c3)c2=O)cc1OC	.	-20.9%	.	0.0%	?	?
CC(C)Cn1c(=O)oc2ccccc21	-1.4%	6.2%	-2.5%	7.4%	?	i
Cc1ccc(NC(=O)C2CCCN(C(=O)c3cnn(-c4ccccc4)c3-n3cccc3)C2)cc1 (stereo not given)	.	-9.4%	.	-9.6%	?	i
CC(=O)O[C@H]1C[C@@H]2OC3C=C(C)CCC3(C)[C@@]1(C)[C@@]21CO1 (stereo not given in full)	?	2.1%	.	?	1.26µM*	?
O=c1[nH]c2ccccc2n1C1CCN(C(c2nnnn2C2CCCC2)C2CC2)CC1 (stereo not given)	13.1%	-8.2%	11.8%	-18.9%	-2.6%	?
CCC(=O)OC1(c2ccccc2)CCN(C)CC1	.	.	.	-11.9%[116 µM]	.	i
CN(C)CCc1c[nH]c2cccc(OP(=O)(O)O)c12	.	.	.	-5.1%[116 µM]	.	i
N#CC1=C(N)C(C#N)(C#N)C(c2ccncc2)C2CN(C(=O)OCc3ccccc3)CC=C12 (stereo not given)	?	-44.7%	20.6µM*	-9.9%	?	i
SMILES	HT1080NT lethal	HepG2 tox	HT1080 IDH1KD tx	ATXN2 expr inh	TGFb SMAD3 inh	ATXN viability
N#Cc1c(Br)n(C2OC(CO)C(O)C2O)c2ncnc(N)c12 (stereo not given)	7.31µM*	-13.0%	3.26µM*	2.51µM*	?	?
CC(Cc1ccccc1)NCC(=O)Nc1cc(N(C)C)nc2ccccc12 (stereo not given)	?	7.5%	23.1µM*	-2.7%	-19.1%	i
O=C(CCCCl)c1ccc(F)cc1	.	.	.	16.4%	.	i
C[C@@]12CC3CC(N)(C1)C[C@@](C)(C3)C2	.	.	.	.	.	i
COc1ccc(C(=O)N2CCOCC2)cc1S(=O)(=O)N1CCC(C)CC1	14.4%	8.2%	14.6%	6.7%	11.0%	i
Cc1nc2c(=O)n(C)c(=O)nc-2n(C)n1	2.59µM*	0.631µM*	1.3µM*	3.55µM*	0.631µM*	7.08µM*
CSCCC(c1nnnn1C1CCCC1)N1CCC(n2c(=O)[nH]c3ccccc32)CC1 (stereo not given)	2.8%	9.8%	1.3%	-8.9%	1.1%	i
COc1ccc(/C=C/C(=O)NC(=S)NCCc2ccc(OC)c(OC)c2)cc1	11.2µM*	6.31µM*	10µM*	?	5.62µM*	?
CCc1cccc(NC(=O)CN2C(=O)CN=C(c3ccccc3F)c3cc(Cl)ccc32)c1	.	-55.4%	.	.	12.6µM*	.
COc1ccc2nc(NC(=O)c3nc(S(=O)(=O)Cc4cccc(C)c4)ncc3Cl)sc2c1	.	-96.7%	.	.	?	.
CC=CC(C)=CC(C)C(=O)CC(O)CC1CC(=O)NC(=O)C1 (stereo not given)	-14.3%	-0.6%	-17.3%	.	-24.8%	?
c1ccc2c(c1)OCC(C1=NCCN1)O2 (stereo not given)	-28.1%	-65.9%	?	?	?	12.6µM*!
